Measurements: PubChem BioAssay AID1159580 (chemical genetic matrix, 2015)
Where “and” joins values, the source holds several entries; their conditions need not be identical. Identical values can stand only once. Screen size: about 5,500 compounds; about 2,000 (36%) were called active. Inconclusive results (about 18%) are left out. Cut-off read from the data, not from the text of the source: active = normalized growth mostly below about 0.91 (no sharp cut-off); inconclusive = no clear call, values can overlap the other calls; inactive = mostly above about 0.92. This is one part of the list.

Experiment: chemical genetic growth profiling, strain panel (AID 1159580);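 note: tested at 20 µM; growth read once vehicle control cultures reached saturation at 30 °C; 1 = growth at the plate median or of vehicle wells; lower values mean less growth of the strain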
Settings: S. cerevisiae deletion strains, growth OD

Measured: normalized growth

CCCCOc1cc(C(=O)NCCN(CC)CC)c2ccccc2n1
inactive: locus YAL021C, strain ccr4, stronger effect = lower value 0.956 | locus YAL026C, strain drs2, stronger effect = lower value 0.986 | locus YAL030W, strain snc1, stronger effect = lower value 0.972 | locus YBL061C, strain skt5, stronger effect = lower value 0.97 | locus YBR009C, strain hhf1, stronger effect = lower value 0.97 | locus YBR021W, strain FUR4, stronger effect = lower value 1.02 | locus YBR023C, strain chs3, stronger effect = lower value 0.977 | locus YBR171W, strain sec66, stronger effect = lower value 0.947 | locus YBR229C, strain ROT2, stronger effect = lower value 1.01 | locus YBR231C, strain swc5, stronger effect = lower value 0.959 | locus YBR279W, strain paf1, stronger effect = lower value 0.998 | locus YCL011C, strain gbp2, stronger effect = lower value 0.987 | locus YCL016C, strain dcc1, stronger effect = lower value 1.01 | locus YCL029C, strain bik1, stronger effect = lower value 1.01 | locus YCL061C, strain MRC1, stronger effect = lower value 0.967 | locus YCL069W, strain vba3, stronger effect = lower value 0.984 | locus YCR088W, strain abp1, stronger effect = lower value 0.954 | locus YDL005C, strain med2, stronger effect = lower value 0.972 | locus YDL035C, strain GPR1, stronger effect = lower value 1.03 | locus YDL040C, strain nat1, stronger effect = lower value 0.96 | locus YDL074C, strain BRE1, stronger effect = lower value 1 | locus YDL101C, strain DUN1, stronger effect = lower value 1 | locus YDL134C, strain PPH21, stronger effect = lower value 1.03 | locus YDL185W, strain tfp1, stronger effect = lower value 1.01 | locus YDL192W, strain arf1, stronger effect = lower value 1 | locus YDR001C, strain nth1, stronger effect = lower value 0.933 | locus YDR069C, strain doa4, stronger effect = lower value 0.932 | locus YDR101C, strain arx1, stronger effect = lower value 1.01 | locus YDR137W, strain rgp1, stronger effect = lower value 1.02 | locus YDR159W, strain sac3, stronger effect = lower value 0.973 | locus YDR162C, strain NBP2, stronger effect = lower value 1.01 | locus YDR195W, strain ref2 0.932 | locus YDR297W, strain sur2, stronger effect = lower value 0.966 | locus YDR318W, strain mcm21, stronger effect = lower value 0.984 | locus YDR334W, strain swr1, stronger effect = lower value 0.925 | locus YDR335W, strain msn5, stronger effect = lower value 0.942 | locus YDR388W, stronger effect = lower value 0.995 | locus YDR392W, strain spt3, stronger effect = lower value 1.05 | locus YDR502C, strain sam2, stronger effect = lower value 0.996 | locus YEL003W, strain gim4, stronger effect = lower value 0.959 | locus YEL037C, strain rad23, stronger effect = lower value 0.968 | locus YEL061C, strain CIN8 (second series), stronger effect = lower value 0.941 | locus YEL061C, strain CIN8, stronger effect = lower value 1 | locus YER015W, strain faa2, stronger effect = lower value 0.973 | locus YER016W, strain bim1, stronger effect = lower value 1.01 | locus YER110C, stronger effect = lower value 1 | locus YER111C, strain swi4, stronger effect = lower value 0.966 | locus YER155C, strain BEM2 (second series), stronger effect = lower value 0.886 | locus YER155C, strain BEM2, stronger effect = lower value 0.998 | locus YER167W, strain BCK2, stronger effect = lower value 1 | locus YFR010W, strain ubp6, stronger effect = lower value 0.94 | locus YGL078C, strain dbp3, stronger effect = lower value 0.995 | locus YGL086W, strain mad1, stronger effect = lower value 0.992 | locus YGL167C, strain pmr1, stronger effect = lower value 0.939 | locus YGL173C, strain kem1, stronger effect = lower value 0.966 | locus YGL227W, strain vid30, stronger effect = lower value 0.956 | locus YGL240W, strain doc1, stronger effect = lower value 0.92 | locus YGL248W, strain PDE1, stronger effect = lower value 0.999 | locus YGL253W, strain hxk2, stronger effect = lower value 0.995 | locus YGR078C, strain PAC10, stronger effect = lower value 1 | locus YGR135W, strain pre9, stronger effect = lower value 0.977 | locus YGR252W, strain gcn5, stronger effect = lower value 0.914 | locus YHR013C, strain ard1, stronger effect = lower value 1.01 | locus YHR027C, strain rpn1, stronger effect = lower value 0.973 | locus YHR030C, strain SLT2, stronger effect = lower value 1.01 and 1.04 | locus YHR079C, strain IRE1 (second series), stronger effect = lower value 0.982 | locus YHR079C, strain IRE1, stronger effect = lower value 1.02 | locus YHR094C, strain hxt1, stronger effect = lower value 0.991 | locus YHR129C, strain ARP1, stronger effect = lower value 1.01 | locus YHR142W, strain chs7, stronger effect = lower value 0.974 | locus YHR200W, strain rpn10, stronger effect = lower value 0.998 | locus YIL066C, strain RNR3, stronger effect = lower value 1.01 | locus YIL073C, strain SPO22, stronger effect = lower value 1.03 | locus YIL125W, strain kgd1, stronger effect = lower value 0.997 | locus YIR030C, strain dcg1, stronger effect = lower value 0.993 | locus YJL092W, strain hpr5, stronger effect = lower value 0.979 | locus YJL095W, strain BCK1 (second series), stronger effect = lower value 0.966 | locus YJL095W, strain BCK1, stronger effect = lower value 0.988 and 1.04 | locus YJL115W, strain asf1, stronger effect = lower value 0.94 | locus YJL129C, strain trk1, stronger effect = lower value 0.939 | locus YJL134W, strain LCB3, stronger effect = lower value 1 | locus YJL154C, strain vps35, stronger effect = lower value 0.942 | locus YJL164C, strain tpk1, stronger effect = lower value 1 | locus YJL166W, strain qcr8, stronger effect = lower value 0.937 | locus YJL168C, strain set2, stronger effect = lower value 0.997 | locus YJL187C, strain SWE1 (second series), stronger effect = lower value 0.999 | locus YJR043C, strain POL32, stronger effect = lower value 1.02 | locus YJR066W, strain TOR1, stronger effect = lower value 0.968
